# Results as given in PubChem BioAssay (EPA / NIEHS).
# Records with an inconclusive call do not appear. Active and inactive are the calls of the source. Rule for the calls: active = hit-call score of the fitted dose curve at least 0.9, where 1 is the maximum; inconclusive = response in the unintended direction; inactive = score below 0.9.
# Test: ACEA_ER_AUC_viability: ACEA Biosciences xCELLigence Real-Time Cell Analysis on Estrogen Receptor Agonism for Viability (AID 2283782);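 note: continuous compound exposure with impedance area under curve over 80 h; hit means loss of impedance signal meaning reduced cell growth or viability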
# Procedure, shortened: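 T47D cells preconditioned in phenol red-free RPMI with charcoal-stripped FBS, then dosed with 8-point 1:4 series from 100 uM (up to 0.5% DMSO). Impedance monitored up to ~80 h; area-under-curve loss versus DMSO taken as viability.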
Structure (SMILES),outcome,AC50
N[C@@H](CCC(=O)O)C(=O)O,inactive,–
CC(=O)CCc1ccc(O)cc1,inactive,–
C[C@H](CCC(=O)O)[C@H]1CC[C@H]2[C@@H]3CC[C@@H]4C[C@H](O)CC[C@]4(C)[C@H]3CC[C@]12C,–,85.2 µM (active)
CC1(C)CC(N)CC(C)(CN)C1 (stereo not drawn),inactive,–
CCCCCCCCCCCCOC(C)=O,inactive,–
CCC(C)(C)c1cc(O)c(C(C)(C)CC)cc1O,–,72.7 µM (active)
CC/C=C\CCCCCCCCCCOC(C)=O,inactive,–
O=C(Nc1cccc(Cl)c1)OCC#CCCl,–,56.3 µM (active)
C=C(C)C(=O)OCCC[Si](OC)(OC)OC,inactive,–
CC(=O)OCC=C(C)CCC=C(C)CCC=C(C)C,inactive,–
CN(C)CCCNCCCN(C)C,–,50 µM (active)
CC/C=C/CCCCCCCCCCOC(C)=O,inactive,–
CCCCOC(=O)C(C)OC(=O)CCC (stereo not drawn),inactive,–
O=C(C=Cc1ccccc1)OCCCc1ccccc1,–,60 µM (active)
CC(C)C(=O)OCC=Cc1ccccc1,inactive,–
C=COCC1CCC(COC=C)CC1 (stereo not drawn),inactive,–
ClCCOCCOCCCl,inactive,–
N=C1N=C(N)c2ccccc21,–,74 µM (active)
NCCCOCCOCCOCCCN,–,86.7 µM (active)

Structure (SMILES),outcome,AC50
CCCOC(=O)CC,inactive,–
Nc1ccn([C@H]2CC[C@@H](CO)O2)c(=O)n1,inactive,–
C=C1CC/C=C(\C)CC[C@@H]2[C@@H]1CC2(C)C,inactive,–
C=CCS(=O)(=O)O,inactive,–
CCCCCCC(O)CCOC(C)=O (stereo not drawn),inactive,–
O=[N+]([O-])c1cc(N(CCO)CCO)ccc1NCCO,inactive,–
C=CC(=O)OCC(CO)(COC(=O)C=C)COC(=O)C=C,–,2.64 µM (active)
NC(=O)c1cnccn1,inactive,–
O=S1(=O)CC(Cl)(Cl)C(Cl)(Cl)C1,–,1.42 µM (active)
CC(C)N1C(=O)c2ccccc2C1=O,inactive,–
C=CC(C)(CCC=C(C)C)OC(=O)CC (stereo not drawn),–,50 µM (active)
CCC=C(C)C=O,inactive,–
CCCCCC#CC(=O)OC,–,50 µM (active)
CC/C=C\CCCCO,–,50 µM (active)
CC(C)CCOC(=O)CC(C)C,inactive,–
O=C(O)c1ccco1,–,50 µM (active)
Cc1ccccc1S,inactive,–
O=S(=O)(O)c1cc(O)c(O)c(S(=O)(=O)O)c1,inactive,–
C1COCO1,inactive,–
